{"source": "ChEMBL document CHEMBL2218924", "about": "“A broad activity screen in support of a chemogenomic map for kinase signalling research and drug discovery” (Biochem J, 2013)", "data": [{"target": "T1, Aurora kinase A (Homo sapiens) (UniProt O14965)", "T1 sequence (whole entry)": "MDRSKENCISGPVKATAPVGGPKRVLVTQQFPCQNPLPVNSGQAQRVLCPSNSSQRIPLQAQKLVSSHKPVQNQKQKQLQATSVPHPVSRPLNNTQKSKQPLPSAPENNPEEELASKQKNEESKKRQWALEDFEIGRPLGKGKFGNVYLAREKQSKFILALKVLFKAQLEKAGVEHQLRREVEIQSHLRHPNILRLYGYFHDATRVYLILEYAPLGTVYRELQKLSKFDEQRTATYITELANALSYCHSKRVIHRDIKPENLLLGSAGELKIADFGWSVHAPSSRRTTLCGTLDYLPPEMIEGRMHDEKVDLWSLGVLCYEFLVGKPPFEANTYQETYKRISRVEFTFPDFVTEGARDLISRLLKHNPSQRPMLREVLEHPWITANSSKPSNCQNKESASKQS", "conditions": "at 10 µM", "units": {"residual activity": "%"}, "values": [{"smiles": "c1cc(-c2cnn3cc(-c4ccc(OCCN5CCCCC5)cc4)cnc23)ccn1", "residual activity": 48}, {"smiles": "COC(=O)[C@@]1(O)C[C@H]2O[C@]1(C)n1c3ccccc3c3c4c(c5c6ccccc6n2c5c31)C(=O)NC4", "residual activity": -1}, {"smiles": "O=[N+]([O-])/C=C/c1ccc2c(c1)OCO2", "residual activity": 109}, {"smiles": "C[S+]([O-])c1ccc(-c2nc(-c3ccc(F)cc3)c(-c3ccncc3)[nH]2)cc1", "note": "(stereo not given)", "residual activity": 118}, {"smiles": "CC(C)[C@H](CO)Nc1nc(Nc2cccc(Cl)c2)c2ncn(C(C)C)c2n1", "residual activity": 72}, {"smiles": "O=C1NC(=O)c2c1c1c3ccccc3n3c1c1c2c2ccccc2n1C1CCC3O1", "residual activity": 88}, {"smiles": "O=c1[nH]c2ccccc2n1C1CCN(Cc2ccc(-c3nc4cc5[nH]cnc5cc4nc3-c3ccccc3)cc2)CC1", "residual activity": 92}, {"smiles": "COc1cc(OC)c(/C=C2\\C(=O)Nc3ccccc32)c(OC)c1", "residual activity": 107}, {"smiles": "COc1ccc2c(c1)/C(=C/c1cnc[nH]1)C(=O)N2", "residual activity": 2}, {"smiles": "CCn1cnc2c(Nc3cccc(Cl)c3)nc(N[C@@H]3CCCC[C@@H]3N)nc21", "residual activity": 68}, {"smiles": "CC(C)(C)c1cc(C=C(C#N)C#N)cc(Br)c1O", "residual activity": 122}, {"smiles": "O=C1Nc2ccc3ncsc3c2/C1=C/c1c[nH]cn1", "residual activity": -2}, {"smiles": "COc1cc2ncnc(Nc3ccc(OCc4ccccc4)cc3)c2cc1OC", "residual activity": 38}, {"smiles": "COc1ccc2c(c[n+](C)c3c4cc5c(cc4ccc23)OCO5)c1OC", "residual activity": 75}]}, {"target": "Aurora kinase B (Homo sapiens) (UniProt Q96GD4)", "sequence (Q96GD4 whole entry)": "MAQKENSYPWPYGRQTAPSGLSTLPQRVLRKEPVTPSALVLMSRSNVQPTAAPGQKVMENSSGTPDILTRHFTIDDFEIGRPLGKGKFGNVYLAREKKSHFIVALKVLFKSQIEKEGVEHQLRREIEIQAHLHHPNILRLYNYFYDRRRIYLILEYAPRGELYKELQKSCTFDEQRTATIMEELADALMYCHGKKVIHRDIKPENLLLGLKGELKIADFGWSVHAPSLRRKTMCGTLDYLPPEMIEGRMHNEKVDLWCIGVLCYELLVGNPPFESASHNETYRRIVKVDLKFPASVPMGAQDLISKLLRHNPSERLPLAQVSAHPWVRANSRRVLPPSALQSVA", "conditions": "at 1 µM", "units": {"residual activity": "%"}, "values": [{"smiles": "CCc1nc(-c2ccc(OC)cc2)[nH]c1-c1ccncc1", "residual activity": 67}, {"smiles": "c1cc(-c2cnn3cc(-c4ccc(OCCN5CCCCC5)cc4)cnc23)ccn1", "residual activity": 18}, {"smiles": "COC(=O)[C@@]1(O)C[C@H]2O[C@]1(C)n1c3ccccc3c3c4c(c5c6ccccc6n2c5c31)C(=O)NC4", "residual activity": 0}, {"smiles": "O=[N+]([O-])/C=C/c1ccc2c(c1)OCO2", "residual activity": 108}, {"smiles": "C[S+]([O-])c1ccc(-c2nc(-c3ccc(F)cc3)c(-c3ccncc3)[nH]2)cc1", "note": "(stereo not given)", "residual activity": 102}, {"smiles": "CC(C)[C@H](CO)Nc1nc(Nc2cccc(Cl)c2)c2ncn(C(C)C)c2n1", "residual activity": 72}, {"smiles": "O=C1NC(=O)c2c1c1c3ccccc3n3c1c1c2c2ccccc2n1C1CCC3O1", "residual activity": 2}, {"smiles": "O=c1[nH]c2ccccc2n1C1CCN(Cc2ccc(-c3nc4cc5[nH]cnc5cc4nc3-c3ccccc3)cc2)CC1", "residual activity": 116}, {"smiles": "COc1cc(OC)c(/C=C2\\C(=O)Nc3ccccc32)c(OC)c1", "residual activity": 59}, {"smiles": "N/C(=N\\[N+](=O)[O-])N/N=C\\c1ccc(-c2cccc([N+](=O)[O-])c2)o1", "residual activity": 80}, {"smiles": "COc1ccc2c(c1)/C(=C/c1cnc[nH]1)C(=O)N2", "residual activity": 21}, {"smiles": "CCn1cnc2c(Nc3cccc(Cl)c3)nc(N[C@@H]3CCCC[C@@H]3N)nc21", "residual activity": 21}, {"smiles": "CC(C)(C)c1cc(C=C(C#N)C#N)cc(Br)c1O", "residual activity": 108}, {"smiles": "O=C1Nc2ccc3ncsc3c2/C1=C/c1c[nH]cn1", "residual activity": 2}, {"smiles": "COc1cc2ncnc(Nc3ccc(OCc4ccccc4)cc3)c2cc1OC", "residual activity": 6}, {"smiles": "COc1ccc2c(c[n+](C)c3c4cc5c(cc4ccc23)OCO5)c1OC", "residual activity": 130}]}]}
